DT40 TDP1 no CPT: qHTS for Inhibitors of human tyrosyl-DNA phosphodiesterase 1 (TDP1): qHTS in cells in absence of CPT. DT40 Tdp1-/- hTDP1 cells, no CPT, ATP luminescence, 48 h. Potency, µM (series often up to 46.2 µM), usual class: inhibitors. 15% of 420,000 active. AID 686978, 2013; note: nearly all actives have a fitted effect of over 55% in size
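Stably hTDP1-transfected Tdp1-null chicken DT40 cells were treated with library compounds minus camptothecin and grown for at least 48 hr at 37 °C, after which cellular ATP was quantified by luminescence.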
TDP1 cell CPT: qHTS for Inhibitors of human tyrosyl-DNA phosphodiesterase 1 (TDP1): qHTS in cells in presence of CPT. AID 686979, 2013. 12% of 420,000 active. Potency, µM (top dose mostly 46.2 µM), hits mostly inhibitors. chicken DT40 Tdp1-/-;hTDP1 cells + 20 nM CPT, ATP luminescence, 48 h; note: nearly all actives have a fitted effect of over 55% in size
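Cell growth measured by CellTiter-Glo luminescence after a minimum 48 h, 37 C compound exposure with 20 nM CPT in Tdp1-knockout DT40 cells stably expressing hTDP1, seeded 400/well; qHTS titration format.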
HT1080NT lethal: qHTS for induction of synthetic lethality in tumor cells producing 2HG: qHTS for the HT-1080-NT fibrosarcoma cell line; HT-1080-NT fibrosarcoma viability, CellTiter-Glo ATP luminescence, 48 h; Potency, µM (top dose mostly 46.1 µM), most hits filed as cytotoxic; 1.6% of 360,000 active;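 note: NT is the 2HG producing partner of a matched IDH1 knockdown line; nearly all actives have a fitted effect of over 55% in size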
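HT-1080-NT; 750 cells/well; 5% FBS RPMI; 48 h compound, 37 degrees C; CellTiter-Glo luminescence; curve fitting and curve-class assignment.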
IL1B secr inh: qHTS for Inhibitors of Inflammasome Signaling: IL-1-beta AlphaLISA Primary Screen. THP-1 LPS/ATP IL-1B secretion, AlphaLISA, 16 h; active compounds read low. activity change, % at 57.5 µM. AID 743279, 2014. 4.7% of 360,000 active; in the data active = activity change below about -50%; inconclusive = mostly about -30% to -49%
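THP-1 cells pretreated 1 hr with compounds (up to 57.5 uM final), then stimulated with LPS (250 ng/mL final) plus ATP (1.25 mM final); secreted IL-1B measured by AlphaLISA after 16 hr, decreased signal indicating inhibition.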
HT1080 IDH1KD tx: qHTS for induction of synthetic lethality in tumor cells producing 2HG: qHTS for the HT-1080-IDH1KD cell line. HT-1080 IDH1 knockdown viability, ATP luminescence, 48 h. Potency, µM (titrated, usually from 46.1 µM), most hits filed as cytotoxic. 2% of 360,000 active. AID 686971, 2013
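In this qHTS, HT-1080 cells depleted of IDH1 are exposed for 48 h at 37 °C to compound titrations. Toxicity is scored from CellTiter-Glo luminescence, with DMSO as full viability and medium alone as none.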
A number is an active result; [ ] = dose if it differs, or a comment. Compounds with a hit are over-represented: about 19% of the library has one in this group of screens. Unless noted, calls come from the whole dose curve; as a rule, active = well fitted curve in the direction sought with a large enough effect; inconclusive = small, poorly fitted or top-dose-only effect, or another doubt; inactive = no such curve, though single readings can be large; an effect the other way counts as inactive or inconclusive.

What do the screens show for `Clc1ccccc1NN(Cc1ccccn1)c1ccccc1Cl`?
DT40 TDP1 no CPT: 23.1µM; TDP1 cell CPT: inconclusive; HT1080NT lethal: inactive; IL1B secr inh: inactive; HT1080 IDH1KD tx: inactive

How did CC1(C)Cc2c(sc3nc(-c4cc5ccccc5o4)n(N)c(=O)c23)CO1 do in these assays?
DT40 TDP1 no CPT: 21µM; TDP1 cell CPT: inconclusive; HT1080NT lethal: inactive; IL1B secr inh: inactive; HT1080 IDH1KD tx: inactive

Results for Cn1c(=O)c2c(nc(CN3CCCCC3)n2CCCc2ccccc2)n(C)c1=O ?
DT40 TDP1 no CPT: inconclusive; TDP1 cell CPT: inconclusive; HT1080NT lethal: inactive; IL1B secr inh: inactive; HT1080 IDH1KD tx: inactive

Results for COc1cc(CNc2ncc(-c3ccc(Cl)cc3)n2C)cc(OC)c1OC ?
DT40 TDP1 no CPT: 2.1µM; TDP1 cell CPT: 13µM; HT1080NT lethal: inactive; IL1B secr inh: inactive; HT1080 IDH1KD tx: inactive

Results for CCOc1ccc(NC(=S)Nc2cc(OC)c(Cl)cc2OC)cc1 ?
DT40 TDP1 no CPT: inconclusive; TDP1 cell CPT: 15µM; HT1080NT lethal: inactive; IL1B secr inh: inactive; HT1080 IDH1KD tx: inactive

Results for O=C(CCNC(=O)c1ccco1)Nc1ccc(OC(F)F)cc1 ?
DT40 TDP1 no CPT: inactive; TDP1 cell CPT: inactive; HT1080NT lethal: inactive; IL1B secr inh: inactive; HT1080 IDH1KD tx: inactive

What do the screens show for `N#CCCn1c2ccccc2c2nc3ccccc3nc21`?
DT40 TDP1 no CPT: 9.2µM; TDP1 cell CPT: inconclusive; HT1080NT lethal: inactive; IL1B secr inh: -91; HT1080 IDH1KD tx: inactive

Results for C[C@@H]1COC(=O)[C@H](NC(=O)OCC2c3ccccc3-c3ccccc32)C/C=C\C[C@@H](CC(=O)N[C@H](CO)Cc2ccccc2)C(=O)N1 ?
DT40 TDP1 no CPT: 20.6µM; TDP1 cell CPT: 18.4µM; HT1080NT lethal: inactive; IL1B secr inh: inactive; HT1080 IDH1KD tx: inactive

How did CCOc1cc(CNC2CCCC2)c(Cl)cc1OCC(=O)Nc1ccccc1 do in these assays?
DT40 TDP1 no CPT: 18µM; TDP1 cell CPT: 18µM; HT1080NT lethal: inactive; IL1B secr inh: inactive; HT1080 IDH1KD tx: inactive

What do the screens show for `CC(=O)c1cn(-c2ccc(Cl)cc2)c(=O)n(Cc2ccc(Br)cc2)c1=O`?
DT40 TDP1 no CPT: inconclusive; TDP1 cell CPT: inactive; HT1080NT lethal: inactive; IL1B secr inh: inactive; HT1080 IDH1KD tx: inactive

What do the screens show for `CCOc1ccc(Oc2ccc(S(=O)(=O)N3CCOCC3)cc2NC(=O)C2=COCCO2)cc1`?
DT40 TDP1 no CPT: 23.1µM; TDP1 cell CPT: inconclusive; HT1080NT lethal: inactive; IL1B secr inh: inactive; HT1080 IDH1KD tx: inactive

How did CCC(=O)C1=C(c2ccc(C)cc2)N(C(=O)CC)n2c(nnc2C2CCCCC2)S1 do in these assays?
DT40 TDP1 no CPT: 26µM; TDP1 cell CPT: inconclusive

How did CCOC(=O)CN(C(=O)CNC(=O)c1cccs1)C(C(=O)NC1CCCCC1)c1cccs1 (centres undefined) do in these assays?
DT40 TDP1 no CPT: inactive; TDP1 cell CPT: inactive; HT1080NT lethal: inactive; IL1B secr inh: inactive; HT1080 IDH1KD tx: inactive

How did CN(C)CC1CCCCC1OC(=O)c1ccc(Cl)cc1 (centres undefined) do in these assays?
DT40 TDP1 no CPT: inconclusive; TDP1 cell CPT: inactive; HT1080NT lethal: inactive; IL1B secr inh: inactive; HT1080 IDH1KD tx: inactive

How did CC(C)c1ccc2occ(CC(=O)Nc3ccccc3Cl)c2c1 do in these assays?
DT40 TDP1 no CPT: inconclusive; TDP1 cell CPT: inactive

Results for COc1ccc(C2CC(=O)Oc3ccc(OC)cc32)cc1 (centres undefined) ?
DT40 TDP1 no CPT: inactive; TDP1 cell CPT: inactive; HT1080NT lethal: inactive; IL1B secr inh: inactive; HT1080 IDH1KD tx: inactive

What do the screens show for `O=C(Nc1ccc2c(c1)OCCO2)C1CCCN(S(=O)(=O)c2cnc[nH]2)C1` (centres undefined)?
DT40 TDP1 no CPT: inactive; TDP1 cell CPT: inactive; HT1080NT lethal: inactive; IL1B secr inh: inactive; HT1080 IDH1KD tx: inactive

Results for O=C(COC(=O)c1cnccn1)c1ccc(Cl)c([N+](=O)[O-])c1 ?
DT40 TDP1 no CPT: inconclusive; TDP1 cell CPT: inconclusive; HT1080NT lethal: inactive; IL1B secr inh: -60.0; HT1080 IDH1KD tx: inactive

What do the screens show for `CN(Cc1ccc(Cl)cc1)C(=O)c1cc(S(=O)(=O)N2CCOCC2)ccc1N1CCCC1`?
DT40 TDP1 no CPT: inconclusive; TDP1 cell CPT: inconclusive; HT1080NT lethal: inactive; IL1B secr inh: inactive; HT1080 IDH1KD tx: inactive

Results for COc1ccccc1NC(=O)c1ccc(-c2nc(COc3ccc(C)cc3)c(C)o2)cc1 ?
DT40 TDP1 no CPT: 18.4µM; TDP1 cell CPT: 20.6µM

Results for COc1cc(/C=N/n2c(-c3ccc4c(c3)NC(=O)CO4)csc2=Nc2cccc(C)c2)ccc1O ?
DT40 TDP1 no CPT: inconclusive; TDP1 cell CPT: 13µM; HT1080NT lethal: inactive; IL1B secr inh: inconclusive; HT1080 IDH1KD tx: inactive

Results for CCCCCCCCCCCC(=O)OC[C@@H](O)C1OC[C@H](O)[C@H]1O (some centres undefined) ?
DT40 TDP1 no CPT: inactive; TDP1 cell CPT: inactive

What do the screens show for `Cc1ccc(-c2csc(NC(=O)COc3ccc(N(C)S(=O)(=O)c4ccc(C)cc4)cc3)n2)cc1`?
DT40 TDP1 no CPT: 18µM; TDP1 cell CPT: 15µM; HT1080NT lethal: inactive; IL1B secr inh: inactive; HT1080 IDH1KD tx: inactive

Results for O=C(Nc1ncc(Cc2ccc(SC(F)F)cc2)s1)c1ccc(OC(F)F)cc1 ?
DT40 TDP1 no CPT: 1µM; TDP1 cell CPT: 1.3µM; HT1080NT lethal: 0.073µM; IL1B secr inh: inactive; HT1080 IDH1KD tx: 0.046µM

How did Cc1ccc(Cl)cc1N1C(=O)CC(Sc2ccccc2N)C1=O (centres undefined) do in these assays?
DT40 TDP1 no CPT: inactive; TDP1 cell CPT: inactive; HT1080NT lethal: inactive; IL1B secr inh: inactive; HT1080 IDH1KD tx: inactive

What do the screens show for `CN(C)c1ccnc2sc(C(=O)c3ccc(Br)cc3)c(N)c12`?
DT40 TDP1 no CPT: inactive; TDP1 cell CPT: inactive; HT1080NT lethal: inactive; IL1B secr inh: inconclusive; HT1080 IDH1KD tx: inactive

How did O=C(N/N=C/c1cc(Br)ccc1O)c1ccncc1 do in these assays?
DT40 TDP1 no CPT: 1.64µM; TDP1 cell CPT: 4.61µM; HT1080NT lethal: inconclusive; IL1B secr inh: inactive; HT1080 IDH1KD tx: inconclusive

Results for CC(C)N(C(=O)CSc1nc2ccccc2n1Cc1ccc(F)cc1)C(C)C ?
DT40 TDP1 no CPT: inconclusive; TDP1 cell CPT: 23µM; HT1080NT lethal: inactive; IL1B secr inh: -62; HT1080 IDH1KD tx: inconclusive
